The results in this text go back to PubChem BioAssay (Tox21).

Assay [1] in a line: qHTS assay to identify small molecule agonists of the vitamin D receptor (VDR) signaling pathway - cell viability counter screen (AID 743224). Also: series mostly up to about 63 µM; % is scaled to controls: 0 for no effect and ±100 for the full control effect; nearly all actives have a fitted effect of over 50% in size. The method in brief: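 Compounds were pin-transferred onto VDR-bla cells plated 4 h earlier; following 16 h incubation at 37C, cell viability was quantified by CellTiter-Glo luminescence after 30 min at room temperature.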
For orientation: qHTS replaces the single test concentration by a dilution series.

A short description of assay [2]: qHTS assay to identify small molecule antagonists of the vitamin D receptor (VDR) signaling pathway - cell viability counter screen (AID 743225). Also: % is scaled to controls: 0 for no effect and ±100 for the full control effect; nearly all actives have a fitted effect of over 50% in size. The method in brief:
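Cytotoxicity toward the VDR-bla HEK 293T line was scored by ATP-based CellTiter-Glo luminescence, read in the wells already used for the beta-lactamase readout after 16 h compound treatment under 3 nM 1-alpha,25-dihydroxyvitamin D3 stimulation.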

Assay [3] can be described thus: qHTS assay to identify small molecule agonists of the NFkB signaling pathway (AID 1159509; active = well fitted curve in the direction sought with a large enough effect in the signal ratio in the repeat runs, not every such curve was filed as active; the % refers to the signal ratio; also: series mostly up to about 61 µM; % is scaled to controls: 0 for no effect and ±100 for the full control effect). The method in brief:
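Agonist activity was read as beta-lactamase-driven FRET change (460 and 530 nm emission, 405 nm excitation) following 1.5 hr substrate loading at room temperature. Beforehand, ME-180 NFkB-bla reporter cells were treated with compounds for 5 hr at 37 C.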

Assay [4] in a line: qHTS assay to identify small molecule agonists of the NFkB signaling pathway - cell viability counter screen (AID 1159515; calls by dose curve; also: series mostly up to about 61 µM; % is scaled to controls: 0 for no effect and ±100 for the full control effect; nearly all actives have a fitted effect of over 55% in size). The essentials:
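Parallel cytotoxicity counter screen in ME-180 cells carrying an NFkB-response-element beta-lactamase reporter, 2,000 cells/well. Compound exposure lasted 5 hr at 37 C, 5% CO2. Cell viability was quantified by CellTiter-Glo luminescence.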

Assay [5] in a line: qHTS assay to identify small molecule agonists of the endoplasmic reticulum stress response signaling pathway (AID 1159516; active = well fitted activation curve with a large enough effect in the signal ratio in the repeat runs, not every such curve was filed as active; the % refers to the signal ratio; also: % is scaled to controls: 0 for no effect and ±100 for the full control effect). The essentials: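 Using a HeLa line with an ESRE-driven beta-lactamase gene, agonist activity was measured by FRET substrate fluorescence (460 and 530 nm emission) after cells were treated with compounds for 5 hr at 37 C and 5% CO2.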
Assay [6] is described as follows: qHTS assay to identify small molecule agonists of the endoplasmic reticulum stress response signaling pathway - cell viability counter screen (AID 1159517; calls by dose curve;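 also: HeLa cells carrying an ER stress response element beta-lactamase reporter; series mostly up to about 61 µM; % is scaled to controls: 0 for no effect and ±100 for the full control effect; nearly all actives have a fitted effect of over 50% in size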). The essentials:
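Cpd-treated ESRE-bla HeLa (5 hr, 37 C) → LiveBLAzer 2 hr RT → CellTiter-Glo 30 min RT → luminescence.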

The nature of assay [7]: qHTS assay to identify small molecule antagonists of the retinoid-related orphan receptor gamma (ROR-gamma) signaling pathway - cell viability counter screen (AID 1159520). Also: % is scaled to controls: 0 for no effect and ±100 for the full control effect; nearly all actives have a fitted effect of over 50% in size. The essentials: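 Tet-on ROR gamma CHO cells (1,000/well) were plated 4 hr, given compounds in DMSO for 2 hr at 37 C, then induced with 1 uM final doxycycline for 16 hr. Viability was read as ATP by CellTiter-Glo luminescence after 30 min.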

The target in assay [8] is Nuclear receptor ROR-gamma (Homo sapiens) (UniProt P51449). Kind of assay: qHTS assay to identify small molecule antagonists of the retinoid-related orphan receptor gamma (ROR-gamma) signaling pathway (AID 1159521). The method in brief:
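Readout: ONE-Glo luciferase luminescence, 30 min at room temperature. System: Tet-on RORγ CHO, RORE-LUC. Sequence: compound 2 h, doxycycline 1 uM final, 16 h at 37 C.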

The nature of assay [9]: qHTS assay to identify small molecule agonists of the AP-1 signaling pathway (AID 1159526; calls by dose curve; also: % is scaled to controls: 0 for no effect and ±100 for the full control effect).
For assay [10], the target named is Retinoic acid receptor RXR-alpha (Homo sapiens) (UniProt P19793). Kind of assay: qHTS assay to identify small molecule agonists of the RXR signaling pathway (AID 1159527; calls by dose curve; also: nearly all actives have a fitted effect of over 35% in size; also: potency is read from the fitted curve at half-maximal effect). The essentials:
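Reporter activation is measured as beta-lactamase activity via FRET substrate cleavage (emission 460/530 nm) in HEK 293T cells expressing an RXR-alpha-driven bla construct, following 16 hr compound exposure at 37 C.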

Assay [11] in a line: qHTS assay to identify small molecule agonists of the RXR signaling pathway - cell viability counter screen (AID 1159529). The method in brief: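 Tox21 10K compounds were tested for cytotoxicity against GeneBLAzer RXR-alpha HEK 293T cells grown in 2% charcoal-stripped FBS. Exposure lasted 16 hr at 37 C, 5% CO2; viability read by CellTiter-Glo luminescence.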
The nature of assay [12]: qHTS assay to identify small molecule antagonists of the retinoid acid receptor (RAR) signaling pathway - cell viability counter screen (AID 1159551). Also: % is scaled to controls: 0 for no effect and ±100 for the full control effect; nearly all actives have a fitted effect of over 35% in size. The essentials:
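ATP-based viability, C3RL4 cells, 6 h at 37 C with 1 uM final retinol co-added after compound; luminescence read 30 min post CellTiter-Glo, RT.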

A short description of assay [13]: qHTS assay to identify small molecule antagonists of the estrogen related receptor (ERR) signaling pathway from Tox21 library - cell viability counter screen (AID 1224834). Also: % is scaled to controls: 0 for no effect and ±100 for the full control effect; nearly all actives have a fitted effect of over 30% in size. The essentials: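 Compounds in DMSO were pinned onto ERR cells that had been incubated for 6 h, and the plates were held at 37 C for 17.5 h. CellTiter-Fluor reagent was then added and fluorescence was measured after 30 min.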

The nature of assay [14]: qHTS assay to identify small molecule antagonists of the retinoic acid receptor (RAR) signaling pathway (AID 1159552). The method in brief:
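Overnight-plated C3RL4 reporter cells get compound, then retinol to 1 uM final; plates sit 6 hr at 37 C, 5% CO2. A luciferase reagent is added and light output recorded after 30 min at room temperature.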

The nature of assay [15]: qHTS assay to identify small molecule agonists of the retinoic acid receptor (RAR) signaling pathway (AID 1159553). Also: % is scaled to controls: 0 for no effect and ±100 for the full control effect. The method in brief: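 Quantitative high-throughput format: the Tox21 10K library was tested on C3RL4 RARE-luciferase cells for 6 hr at 37 C and 5% CO2, with luminescence measured after a 30 min room-temperature reagent step.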
A short description of assay [16]: qHTS assay to identify small molecule agonists of the AP-1 signaling pathway - cell viability counter screen (AID 1159525; calls by dose curve; also: nearly all actives have a fitted effect of over 55% in size). The method in brief:
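Each titration point was normalised to DMSO and tetra n-octyl ammonium bromide controls. The read was Cell Titer Glo luminescence after 30 min at RT, following 5 h compound exposure of ME-180 AP-1-bla cells at 37 °C.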

Assay [17] in a line: qHTS assay to identify small molecule antagonists of the estrogen related receptor (ERR) signaling pathway - cell viability counter screen (AID 1224818). The method in brief:
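Quantitative high-throughput viability counter screen in ERR cells. Compounds (DMSO) incubated 17.5 h at 37 C; read-out was CellTiter-Fluor fluorescence.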

For assay [18], the system named is estrogen-related receptor alpha (ERRalpha) with PGC-1alpha coactivator, human. Kind of assay: qHTS assay to identify small molecule antagonists of the estrogen related receptor signaling pathway with the pleiotropic PPARgamma coactivator (PGC) (AID 1224821; calls by dose curve). The essentials:
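Luminescence from One-Glo luciferase reagent (30 min, room temperature) measured after 18 h compound treatment at 37 °C. Cells carry the PGC/ERR reporter and were seeded 6 h prior to dosing.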

A short description of assay [19]: qHTS assay to identify small molecule agonists of the estrogen related receptor signaling pathway with the pleiotropic PPARgamma coactivator (PGC) (AID 1224823). Also: % is scaled to controls: 0 for no effect and ±100 for the full control effect. The essentials: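 Luminescence from One-Glo reagent (30 min, room temperature) was read after 18 h compound treatment at 37 C of PGC/ERR cells plated 6 h beforehand; compounds delivered in DMSO by pin tool.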

Results filed as inconclusive are left out. Values without a mark were called inactive. The source made the active and inactive calls. Unless noted, calls follow the shape of the dose curve; as a rule, active = well fitted curve in the direction sought with a large enough effect in the repeat runs; inconclusive = weak or mixed curves; inactive = no such curve, though single readings can be large; an effect the other way counts as inactive or inconclusive.

Sequence of Retinoic acid receptor RXR-alpha (Homo sapiens) (P19793 whole entry, looked up): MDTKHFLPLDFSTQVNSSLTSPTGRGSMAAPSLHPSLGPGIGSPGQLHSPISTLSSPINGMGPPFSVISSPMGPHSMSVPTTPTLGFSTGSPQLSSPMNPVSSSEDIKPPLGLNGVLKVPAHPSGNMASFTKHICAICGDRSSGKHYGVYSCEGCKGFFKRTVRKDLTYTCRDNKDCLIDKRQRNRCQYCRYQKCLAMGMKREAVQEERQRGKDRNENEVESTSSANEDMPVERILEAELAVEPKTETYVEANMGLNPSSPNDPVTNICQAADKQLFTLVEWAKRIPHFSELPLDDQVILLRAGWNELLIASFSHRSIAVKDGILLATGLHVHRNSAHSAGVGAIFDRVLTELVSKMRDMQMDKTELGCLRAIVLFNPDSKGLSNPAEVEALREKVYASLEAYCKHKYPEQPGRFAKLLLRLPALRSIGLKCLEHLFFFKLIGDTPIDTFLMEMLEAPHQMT

Take `CCNC(=O)C1CC(C)CCC1C(C)C` (centres undefined): the Potency entry in assay [1], in [6], in assay [10] and in assay [13] was “inactive” throughout. In addition, the compound was called inactive in assay [2], in assay [3], in assay [4], in assay [5], in [7] and in assay [8]. The call in assay [9], in [11] and in assay [12] was inactive.

With `BrCCCCCBr`, the Potency entry in [1], in assay [6], in assay [10] and in assay [13] was “inactive” in each case. Further, the result in assay [2], in assay [3], in assay [4], in [5], in [7] and in assay [8] was inactive. Besides, the compound was called inactive in assay [9], in [11] and in [12].

In the case of `O=C(NCC(O)CO)c1c(I)c(C(=O)NCC(O)CO)c(I)c(N(CCO)C(=O)CO)c1I` (centres undefined), the Potency entry in assay [1], in [6], in assay [10], in assay [15] and in [13] was “inactive” in each case. The compound was classed as inactive in assay [2], in assay [3], in assay [4], in [5], in assay [7] and in assay [8]. The compound was classed as inactive in assay [9], in [11], in [12] and in assay [14].

For the compound `Oc1cn2c(n1)Nc1ccc(Cl)c(Cl)c1C2`, the Potency result in assay [1] and in [6] was “inactive” in each case. Moreover, the compound was called inactive in assay [2], in [3], in assay [4] and in assay [5]. The activity, negative = cytotoxicity in assay [7] is -0.0979% [at 19 µM]. For the same compound, the activity change, negative = inhibition in [8] is 0.185% [at 19 µM]. Also, the viability change, negative = cytotoxic in [16] was -0.119% [at 15.8 µM]; in assay [13], 0.934% [at 19 µM]. The activation in assay [9] is 0.89% [at 15.8 µM]. Further, the activity change, negative = cytotoxicity was -0.221% [at 15.8 µM] in [11] and 3.75% [at 19 µM] in [12].

Take `O=S(=O)(O)c1ccc2cc(O)c(S(=O)(=O)O)cc2c1`: the Potency result in assay [1], in [6] and in [10] was “inactive” throughout. Further, the compound was classed as inactive in assay [2], in assay [3], in assay [4], in assay [5], in assay [8] and in [16]. Also, the compound was called inactive in assay [9], in assay [11], in assay [12] and in assay [14].

Consider `On1nnc2ccccc21`, for which the Potency entry in assay [1], in [6] and in [13] was “inactive” each time. Also, the result in assay [2], in assay [3], in assay [4], in [5], in assay [8] and in assay [16] was inactive. In addition, the result in assay [9], in assay [11] and in assay [12] was inactive. Moreover, in assay [10], the Potency is 4.9 µM (active).

`CCCCCCCCC(=O)Cl`: the Potency result in assay [1], in assay [6], in assay [10] and in assay [13] was “inactive” throughout. The call in [2], in assay [3], in [4], in assay [5], in assay [8] and in [16] was inactive. Further, the compound was called inactive in [9], in assay [11] and in [12].

Take `COC(=O)[C@@H]1[C@H]2C[C@H]3c4[nH]c5ccccc5c4CCN3C[C@@H]2CC[C@@H]1O`: the Potency result in assay [1], in assay [6], in assay [10] and in assay [13] was “inactive” each time. The compound was classed as inactive in [2], in [3], in assay [4], in [5], in assay [8] and in [16]. The compound was called inactive in assay [9], in assay [11], in assay [12], in [17], in assay [18] and in assay [19].
